Experiments:
Assay in all cases: DAPPL (digital affinity profiling via proximity ligation, sequencing); 10 mM Tris-HCl pH 7.5, 50 mM NaCl, 1 mM DTT, 4% glycerol, room temperature, 30 min; GST-TFs on glutathione beads, 16-mer random dsDNA library, 0.1% formaldehyde crosslink after washing; high values mean tight binding
[1] = molecular target: T1, FLI1 (Homo sapiens, UniProt Q01543 1-452); settings: protein: recombinant; tags: N-terminal GST; dsDNA, one strand shown
T1 sequence: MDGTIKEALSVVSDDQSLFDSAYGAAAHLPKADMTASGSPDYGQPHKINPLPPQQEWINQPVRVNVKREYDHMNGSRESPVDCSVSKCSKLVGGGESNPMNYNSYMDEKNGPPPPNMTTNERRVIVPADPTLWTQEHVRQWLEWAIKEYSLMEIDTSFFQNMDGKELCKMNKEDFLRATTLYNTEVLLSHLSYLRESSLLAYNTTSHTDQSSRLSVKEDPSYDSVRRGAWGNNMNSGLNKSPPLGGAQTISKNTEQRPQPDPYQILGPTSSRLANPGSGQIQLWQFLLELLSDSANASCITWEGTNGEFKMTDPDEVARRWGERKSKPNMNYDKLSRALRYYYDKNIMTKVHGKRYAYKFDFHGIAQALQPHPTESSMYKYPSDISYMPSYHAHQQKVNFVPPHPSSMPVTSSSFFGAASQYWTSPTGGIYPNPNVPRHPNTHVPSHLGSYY
Outline: (§1)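 Human transcription factors fused to GST were expressed in yeast, captured on glutathione beads, given DNA barcodes and pooled with a GST-only negative control. Pools were incubated with 200 nmole of a 16-mer random double-stranded DNA library in Tris/NaCl/DTT/glycerol buffer at room temperature for 30 min. They were then washed, crosslinked with 0.1% formaldehyde, proximity-ligated (BsaI/T4 ligase, 1 h, 37 °C), PCR-amplified and sequenced on an Illumina NextSeq500. Binding signal is each 6-mer's read frequency for a factor divided by its frequency for the GST control.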

[2] = molecular target: T2, ELK1 (Homo sapiens, UniProt P19419 1-428); settings: protein: recombinant; tags: N-terminal GST; dsDNA, one strand shown
T2 sequence: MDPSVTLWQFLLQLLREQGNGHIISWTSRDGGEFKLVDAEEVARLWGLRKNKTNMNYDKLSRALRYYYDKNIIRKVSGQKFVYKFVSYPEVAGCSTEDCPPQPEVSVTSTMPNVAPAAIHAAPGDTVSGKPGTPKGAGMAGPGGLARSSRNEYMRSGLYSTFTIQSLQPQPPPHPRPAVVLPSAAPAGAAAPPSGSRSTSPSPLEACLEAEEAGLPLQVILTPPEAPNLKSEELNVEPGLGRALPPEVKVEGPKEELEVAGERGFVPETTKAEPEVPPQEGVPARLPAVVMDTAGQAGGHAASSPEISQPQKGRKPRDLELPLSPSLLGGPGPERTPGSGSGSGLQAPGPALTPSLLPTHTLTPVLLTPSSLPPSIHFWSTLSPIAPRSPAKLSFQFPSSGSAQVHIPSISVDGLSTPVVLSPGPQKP
Outline: as §1

[3] = molecular target: T3, GABPA (Homo sapiens, UniProt Q06546 1-454); settings: protein: recombinant; tags: N-terminal GST; dsDNA, one strand shown
T3 sequence: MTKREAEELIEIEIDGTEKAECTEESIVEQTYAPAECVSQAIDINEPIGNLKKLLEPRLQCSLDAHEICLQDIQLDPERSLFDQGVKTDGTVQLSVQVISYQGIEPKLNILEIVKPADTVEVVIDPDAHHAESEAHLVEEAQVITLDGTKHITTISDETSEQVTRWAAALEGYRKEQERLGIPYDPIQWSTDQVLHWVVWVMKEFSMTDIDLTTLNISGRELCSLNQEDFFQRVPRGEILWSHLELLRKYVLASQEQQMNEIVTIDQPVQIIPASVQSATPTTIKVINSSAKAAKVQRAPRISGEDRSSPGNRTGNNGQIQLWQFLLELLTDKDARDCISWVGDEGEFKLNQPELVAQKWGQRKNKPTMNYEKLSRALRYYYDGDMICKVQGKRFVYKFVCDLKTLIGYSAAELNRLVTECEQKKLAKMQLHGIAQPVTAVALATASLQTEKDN
Outline: as §1

[4] = molecular target: T4, ERG (Homo sapiens, UniProt P11308 1-479); settings: protein: recombinant; tags: N-terminal GST; dsDNA, one strand shown
T4 sequence: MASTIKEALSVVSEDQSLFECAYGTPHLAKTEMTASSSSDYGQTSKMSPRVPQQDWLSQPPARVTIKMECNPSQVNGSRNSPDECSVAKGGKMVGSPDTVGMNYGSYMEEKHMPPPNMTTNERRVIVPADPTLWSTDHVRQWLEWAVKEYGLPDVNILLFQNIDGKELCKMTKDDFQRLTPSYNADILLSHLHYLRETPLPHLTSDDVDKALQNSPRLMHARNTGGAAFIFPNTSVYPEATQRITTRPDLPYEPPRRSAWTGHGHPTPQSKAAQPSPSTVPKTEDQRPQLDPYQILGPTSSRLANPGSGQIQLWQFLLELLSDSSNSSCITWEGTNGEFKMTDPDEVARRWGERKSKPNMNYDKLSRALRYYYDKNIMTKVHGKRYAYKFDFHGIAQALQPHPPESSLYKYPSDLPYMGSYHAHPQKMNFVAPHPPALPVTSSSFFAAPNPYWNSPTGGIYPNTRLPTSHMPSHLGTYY
Outline: as §1

[5] = molecular target: ELF1 (Homo sapiens, UniProt P32519 1-619); settings: protein: recombinant; tags: N-terminal GST; dsDNA, one strand shown
Outline: as §1

[6] = molecular target: T5, EHF (Homo sapiens, UniProt Q9NZC4 1-300); settings: protein: recombinant; tags: N-terminal GST; dsDNA, one strand shown
T5 sequence: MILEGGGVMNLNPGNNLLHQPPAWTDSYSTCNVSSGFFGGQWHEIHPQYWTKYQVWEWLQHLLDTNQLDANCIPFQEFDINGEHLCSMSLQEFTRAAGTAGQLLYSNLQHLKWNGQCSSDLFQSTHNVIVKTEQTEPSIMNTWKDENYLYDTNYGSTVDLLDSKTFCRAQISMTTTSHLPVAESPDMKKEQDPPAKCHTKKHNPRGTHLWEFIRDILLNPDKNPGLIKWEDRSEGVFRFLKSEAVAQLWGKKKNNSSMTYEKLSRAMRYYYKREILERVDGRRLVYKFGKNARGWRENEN
Outline: as §1

[7] = molecular target: SPI1 (Homo sapiens, UniProt P17947 1-270); settings: protein: recombinant; tags: N-terminal GST; dsDNA, one strand shown
Outline: as §1

[8] = molecular target: SPIB (Homo sapiens, UniProt Q01892 1-262); settings: protein: recombinant; tags: N-terminal GST; dsDNA, one strand shown
Outline: as §1

[9] = molecular target: T6, ELK3 (Homo sapiens, UniProt P41970 1-407); settings: protein: recombinant; tags: N-terminal GST; dsDNA, one strand shown
T6 sequence: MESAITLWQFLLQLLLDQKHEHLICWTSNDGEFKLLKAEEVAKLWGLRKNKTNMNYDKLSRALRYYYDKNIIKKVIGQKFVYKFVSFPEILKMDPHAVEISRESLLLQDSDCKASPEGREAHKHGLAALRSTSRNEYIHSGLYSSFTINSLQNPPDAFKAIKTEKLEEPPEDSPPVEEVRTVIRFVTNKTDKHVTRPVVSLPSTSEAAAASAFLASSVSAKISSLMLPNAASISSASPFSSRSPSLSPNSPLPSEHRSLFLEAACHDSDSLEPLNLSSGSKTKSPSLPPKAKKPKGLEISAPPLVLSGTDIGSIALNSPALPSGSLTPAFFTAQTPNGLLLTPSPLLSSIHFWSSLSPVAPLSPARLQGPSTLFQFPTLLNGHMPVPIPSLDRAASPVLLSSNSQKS
Outline: as §1

[10] = molecular target: T7, FEV (Homo sapiens, UniProt Q99581 1-238); settings: protein: recombinant; tags: N-terminal GST; dsDNA, one strand shown
T7 sequence: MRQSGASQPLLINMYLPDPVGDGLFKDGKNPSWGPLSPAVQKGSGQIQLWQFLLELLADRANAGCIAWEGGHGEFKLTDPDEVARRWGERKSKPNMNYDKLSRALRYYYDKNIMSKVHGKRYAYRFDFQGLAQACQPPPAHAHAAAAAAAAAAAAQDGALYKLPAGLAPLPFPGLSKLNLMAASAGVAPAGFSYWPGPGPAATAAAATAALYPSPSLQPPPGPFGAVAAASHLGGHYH
Outline: as §1

[11] = molecular target: ETV5 (Homo sapiens, UniProt P41161 1-510); settings: protein: recombinant; tags: N-terminal GST; dsDNA, one strand shown
Outline: as §1

[12] = molecular target: HSF1 (Homo sapiens, UniProt Q00613 1-529); settings: protein: recombinant; tags: N-terminal GST; chain copies: 3; dsDNA, one strand shown
Outline: as §1

[13] = molecular target: T8, SPIC (Homo sapiens, UniProt Q8N5J4 1-248); settings: protein: recombinant; tags: N-terminal GST; dsDNA, one strand shown
T8 sequence: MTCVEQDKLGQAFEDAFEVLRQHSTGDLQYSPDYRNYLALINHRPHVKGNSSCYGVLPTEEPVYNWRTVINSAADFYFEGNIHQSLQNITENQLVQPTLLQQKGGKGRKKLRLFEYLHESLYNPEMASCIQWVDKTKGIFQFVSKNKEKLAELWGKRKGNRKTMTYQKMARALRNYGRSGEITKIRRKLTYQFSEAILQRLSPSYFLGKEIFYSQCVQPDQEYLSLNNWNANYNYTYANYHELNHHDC
Outline: as §1

[14] = molecular target: ELF4 (Homo sapiens, UniProt Q99607 1-663); settings: protein: recombinant; tags: N-terminal GST; dsDNA, one strand shown
Outline: as §1

[15] = molecular target: T9, ELK4 (Homo sapiens, UniProt P28324-2 1-405); settings: protein: recombinant; tags: N-terminal GST; dsDNA, one strand shown
T9 sequence: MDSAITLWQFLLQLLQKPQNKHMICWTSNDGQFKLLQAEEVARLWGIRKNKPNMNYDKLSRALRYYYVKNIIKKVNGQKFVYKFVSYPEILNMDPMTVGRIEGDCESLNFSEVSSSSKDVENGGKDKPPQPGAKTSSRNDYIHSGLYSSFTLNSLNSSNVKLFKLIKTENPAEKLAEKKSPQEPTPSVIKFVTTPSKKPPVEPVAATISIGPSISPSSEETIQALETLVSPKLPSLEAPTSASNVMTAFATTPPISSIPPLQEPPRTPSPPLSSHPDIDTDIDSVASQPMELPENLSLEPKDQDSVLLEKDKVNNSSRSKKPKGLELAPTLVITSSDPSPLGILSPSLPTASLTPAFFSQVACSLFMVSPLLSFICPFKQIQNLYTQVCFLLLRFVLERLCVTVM
Outline: as §1

[16] = molecular target: T10, ETV2 (Homo sapiens, UniProt O00321 1-342); settings: protein: recombinant; tags: N-terminal GST; dsDNA, one strand shown
T10 sequence: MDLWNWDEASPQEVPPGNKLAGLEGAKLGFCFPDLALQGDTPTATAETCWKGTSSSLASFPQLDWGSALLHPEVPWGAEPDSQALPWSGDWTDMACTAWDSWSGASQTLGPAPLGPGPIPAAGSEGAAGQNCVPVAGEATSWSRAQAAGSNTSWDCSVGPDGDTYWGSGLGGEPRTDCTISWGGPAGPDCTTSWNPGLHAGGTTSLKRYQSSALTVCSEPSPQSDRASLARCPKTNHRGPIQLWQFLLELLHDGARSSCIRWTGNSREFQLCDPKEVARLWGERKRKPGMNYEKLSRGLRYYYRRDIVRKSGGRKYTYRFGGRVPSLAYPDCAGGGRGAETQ
Outline: as §1

[17] = molecular target: T11, ELF3 (Homo sapiens, UniProt P78545 1-371); settings: protein: recombinant; tags: N-terminal GST; dsDNA, one strand shown
T11 sequence: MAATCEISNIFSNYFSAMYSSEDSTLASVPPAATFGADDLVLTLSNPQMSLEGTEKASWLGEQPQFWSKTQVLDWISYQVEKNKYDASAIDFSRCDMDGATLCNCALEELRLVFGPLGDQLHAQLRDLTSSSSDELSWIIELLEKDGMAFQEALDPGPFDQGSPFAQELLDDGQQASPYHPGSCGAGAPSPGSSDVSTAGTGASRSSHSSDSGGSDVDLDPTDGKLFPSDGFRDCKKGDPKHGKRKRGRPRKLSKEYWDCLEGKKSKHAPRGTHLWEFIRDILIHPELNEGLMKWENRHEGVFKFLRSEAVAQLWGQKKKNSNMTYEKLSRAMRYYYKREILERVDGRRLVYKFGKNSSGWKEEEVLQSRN
Outline: as §1

[18] = molecular target: CRX (Homo sapiens, UniProt O43186 1-299); settings: protein: recombinant; tags: N-terminal GST; dsDNA, one strand shown
Outline: as §1

[19] = molecular target: ETV1 (Homo sapiens, UniProt P50549 1-477); settings: protein: recombinant; tags: N-terminal GST; dsDNA, one strand shown
Outline: as §1

Sequence of ETV5 (P41161 whole entry): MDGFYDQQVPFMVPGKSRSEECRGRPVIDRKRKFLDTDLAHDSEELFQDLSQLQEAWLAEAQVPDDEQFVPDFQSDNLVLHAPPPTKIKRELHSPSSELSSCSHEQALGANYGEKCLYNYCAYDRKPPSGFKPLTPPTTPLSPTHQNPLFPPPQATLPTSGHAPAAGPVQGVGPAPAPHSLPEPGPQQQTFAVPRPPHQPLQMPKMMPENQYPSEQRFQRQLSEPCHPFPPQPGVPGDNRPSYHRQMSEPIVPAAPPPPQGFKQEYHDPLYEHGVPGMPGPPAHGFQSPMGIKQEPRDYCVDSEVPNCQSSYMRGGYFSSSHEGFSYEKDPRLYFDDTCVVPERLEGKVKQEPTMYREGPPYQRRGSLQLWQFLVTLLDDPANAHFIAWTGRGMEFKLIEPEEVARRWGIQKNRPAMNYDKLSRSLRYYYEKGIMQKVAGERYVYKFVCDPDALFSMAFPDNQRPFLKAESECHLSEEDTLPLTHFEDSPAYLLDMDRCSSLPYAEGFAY
Sequence of HSF1 (Q00613 whole entry): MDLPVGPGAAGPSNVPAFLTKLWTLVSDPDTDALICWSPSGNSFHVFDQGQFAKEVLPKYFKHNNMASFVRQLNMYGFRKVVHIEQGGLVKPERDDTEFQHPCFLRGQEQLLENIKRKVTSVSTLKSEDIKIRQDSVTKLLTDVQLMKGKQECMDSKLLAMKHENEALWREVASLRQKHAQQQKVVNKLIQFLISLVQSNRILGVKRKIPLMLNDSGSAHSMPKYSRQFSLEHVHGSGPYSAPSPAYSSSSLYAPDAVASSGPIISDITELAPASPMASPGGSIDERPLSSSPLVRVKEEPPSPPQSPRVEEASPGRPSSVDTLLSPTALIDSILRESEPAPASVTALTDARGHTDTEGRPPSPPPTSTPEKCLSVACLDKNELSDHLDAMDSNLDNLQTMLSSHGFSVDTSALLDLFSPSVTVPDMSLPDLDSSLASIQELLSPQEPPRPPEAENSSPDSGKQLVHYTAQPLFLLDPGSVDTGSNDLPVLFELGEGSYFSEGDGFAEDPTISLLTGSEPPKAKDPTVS
Sequence of CRX (O43186 whole entry): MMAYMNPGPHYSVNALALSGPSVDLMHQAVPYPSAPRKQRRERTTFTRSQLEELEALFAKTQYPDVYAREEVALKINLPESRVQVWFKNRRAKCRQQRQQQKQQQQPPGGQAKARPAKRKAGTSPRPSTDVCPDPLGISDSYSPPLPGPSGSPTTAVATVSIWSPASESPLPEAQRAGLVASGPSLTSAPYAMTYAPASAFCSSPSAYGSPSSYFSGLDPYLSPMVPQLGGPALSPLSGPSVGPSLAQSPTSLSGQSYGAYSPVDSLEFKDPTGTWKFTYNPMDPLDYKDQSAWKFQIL
Sequence of ELF4 (Q99607 whole entry): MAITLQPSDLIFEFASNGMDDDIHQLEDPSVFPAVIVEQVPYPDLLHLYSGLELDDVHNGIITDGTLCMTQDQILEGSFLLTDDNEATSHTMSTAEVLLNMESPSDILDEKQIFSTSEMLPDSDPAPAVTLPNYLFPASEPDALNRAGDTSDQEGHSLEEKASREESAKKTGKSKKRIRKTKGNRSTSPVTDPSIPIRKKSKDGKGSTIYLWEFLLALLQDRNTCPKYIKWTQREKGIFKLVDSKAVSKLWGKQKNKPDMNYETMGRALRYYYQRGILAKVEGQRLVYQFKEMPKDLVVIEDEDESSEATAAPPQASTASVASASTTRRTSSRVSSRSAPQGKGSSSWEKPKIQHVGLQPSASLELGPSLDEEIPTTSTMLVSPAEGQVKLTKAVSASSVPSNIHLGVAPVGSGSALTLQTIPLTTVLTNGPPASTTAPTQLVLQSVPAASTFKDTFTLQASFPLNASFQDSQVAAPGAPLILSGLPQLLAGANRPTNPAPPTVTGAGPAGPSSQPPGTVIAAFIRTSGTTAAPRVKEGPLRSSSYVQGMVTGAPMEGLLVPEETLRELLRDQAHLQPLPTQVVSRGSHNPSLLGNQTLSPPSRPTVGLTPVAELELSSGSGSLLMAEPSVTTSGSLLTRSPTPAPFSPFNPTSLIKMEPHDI
Sequence of ETV1 (P50549 whole entry): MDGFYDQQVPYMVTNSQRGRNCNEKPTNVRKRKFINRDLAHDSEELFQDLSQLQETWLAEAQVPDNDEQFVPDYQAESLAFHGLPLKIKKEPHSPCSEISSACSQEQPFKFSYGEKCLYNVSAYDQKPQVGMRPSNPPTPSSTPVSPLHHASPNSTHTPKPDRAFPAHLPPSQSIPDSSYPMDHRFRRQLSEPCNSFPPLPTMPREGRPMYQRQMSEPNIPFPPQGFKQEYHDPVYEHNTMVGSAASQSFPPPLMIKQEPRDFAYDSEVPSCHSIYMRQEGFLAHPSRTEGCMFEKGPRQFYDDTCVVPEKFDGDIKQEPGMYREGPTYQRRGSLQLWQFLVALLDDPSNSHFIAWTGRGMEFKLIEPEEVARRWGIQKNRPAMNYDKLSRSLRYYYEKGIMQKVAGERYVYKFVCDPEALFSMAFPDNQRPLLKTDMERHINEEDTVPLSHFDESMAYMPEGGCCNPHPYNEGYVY
Sequence of SPIB (Q01892 whole entry): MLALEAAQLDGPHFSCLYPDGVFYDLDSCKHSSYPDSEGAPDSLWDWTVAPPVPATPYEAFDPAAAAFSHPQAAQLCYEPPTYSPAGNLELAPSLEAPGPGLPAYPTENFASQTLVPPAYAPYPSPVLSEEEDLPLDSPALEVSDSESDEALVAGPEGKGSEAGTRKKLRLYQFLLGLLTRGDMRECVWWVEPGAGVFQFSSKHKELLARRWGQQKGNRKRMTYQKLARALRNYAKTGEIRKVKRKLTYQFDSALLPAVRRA
Sequence of ELF1 (P32519 whole entry): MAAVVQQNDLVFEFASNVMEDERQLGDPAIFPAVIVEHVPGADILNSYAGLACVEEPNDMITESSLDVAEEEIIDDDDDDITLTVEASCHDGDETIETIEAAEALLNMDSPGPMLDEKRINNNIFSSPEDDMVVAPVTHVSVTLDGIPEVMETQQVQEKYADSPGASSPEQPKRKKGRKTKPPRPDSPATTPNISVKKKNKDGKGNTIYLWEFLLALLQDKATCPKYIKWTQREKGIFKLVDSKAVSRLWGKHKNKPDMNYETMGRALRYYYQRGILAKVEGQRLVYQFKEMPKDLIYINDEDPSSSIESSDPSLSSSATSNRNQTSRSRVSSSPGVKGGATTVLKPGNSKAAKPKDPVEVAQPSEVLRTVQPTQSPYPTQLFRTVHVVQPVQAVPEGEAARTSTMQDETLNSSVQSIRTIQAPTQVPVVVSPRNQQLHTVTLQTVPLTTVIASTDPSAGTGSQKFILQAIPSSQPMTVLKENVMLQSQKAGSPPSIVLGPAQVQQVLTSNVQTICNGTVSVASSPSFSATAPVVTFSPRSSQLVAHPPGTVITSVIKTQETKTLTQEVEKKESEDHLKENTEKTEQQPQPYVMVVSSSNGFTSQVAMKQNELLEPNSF

TGCTAT
binding signal [1]: 1.42 fold enrichment (6-mer frequency, TF over GST control) | binding signal [2]: 1.36 fold enrichment (6-mer frequency, TF over GST control) | binding signal [3]: 1.47 fold enrichment (6-mer frequency, TF over GST control) | binding signal [4]: 1.41 fold enrichment (6-mer frequency, TF over GST control) | binding signal [5]: 1.46 fold enrichment (6-mer frequency, TF over GST control) | binding signal [6]: 1.49 fold enrichment (6-mer frequency, TF over GST control) | binding signal [7]: 1.33 fold enrichment (6-mer frequency, TF over GST control) | binding signal [8]: 1.47 fold enrichment (6-mer frequency, TF over GST control) | binding signal [9]: 1.63 fold enrichment (6-mer frequency, TF over GST control) | binding signal [10]: 1.39 fold enrichment (6-mer frequency, TF over GST control) | binding signal [11]: 1.43 fold enrichment (6-mer frequency, TF over GST control) | binding signal [12]: 1.22 fold enrichment (6-mer frequency, TF over GST control) | binding signal [13]: 1.37 fold enrichment (6-mer frequency, TF over GST control) | binding signal [14]: 1.37 fold enrichment (6-mer frequency, TF over GST control) | binding signal [15]: 1.57 fold enrichment (6-mer frequency, TF over GST control) | binding signal [16]: 1.71 fold enrichment (6-mer frequency, TF over GST control) | binding signal [17]: 1.6 fold enrichment (6-mer frequency, TF over GST control) | binding signal [18]: 1.3 fold enrichment (6-mer frequency, TF over GST control) | binding signal [19]: 1.31 fold enrichment (6-mer frequency, TF over GST control)
